PLK1 PBD block: qHTS for Inhibitors of PLK1-PDB (polo-like kinase 1 - polo-box domain): Primary Screen; Plk1 PBD binding of FITC phosphopeptide, fluorescence polarization; 2.8% of 360,000 active; Serine/threonine-protein kinase PLK1 (Homo sapiens), P53350; Potency, µM, most hits filed as inhibitors; further: series mostly up to about 57 µM; nearly all actives have a fitted effect of over 65% in size
HP1b binding inh: HTS for Inhibitors of HP1-beta Chromodomain Interactions with Methylated Histone Tails; Chromobox protein homolog 1 (Homo sapiens), P83916; AlphaScreen HP1-beta / biotin-H3K9me3 peptide binding; Potency, µM (titrated, usually from 114 µM), usual class: inhibitors; 0.56% of 390,000 active; AID 540317, 2011; further: nearly all actives have a fitted effect of over 70% in size
Target sequence (P83916 whole entry, looked up): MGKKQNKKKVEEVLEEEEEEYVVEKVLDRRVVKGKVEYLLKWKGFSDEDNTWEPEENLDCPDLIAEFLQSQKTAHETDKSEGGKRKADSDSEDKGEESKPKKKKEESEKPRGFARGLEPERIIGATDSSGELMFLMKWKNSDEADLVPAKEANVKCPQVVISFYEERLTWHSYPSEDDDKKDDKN
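AlphaScreen: HP1-beta (50 nM) preformed 30 min with biotin-H3(1-18)K9me3 peptide (50 nM) in PBS pH 7.4, 0.01% Tween-20. Compound added for 30 min at RT, then streptavidin donor/nickel chelate acceptor beads (10 ug/mL) for 30 min.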
JMJD2A Tudor inh: qHTS Assay for Inhibitors of JMJD2A-Tudor Domain; Lysine-specific demethylase 4A (Homo sapiens), O75164; AlphaScreen JMJD2A-Tudor / H3K4me3 peptide binding; Potency, µM (doses to about 114 µM), actives largely listed as inhibitors; 4.4% of 390,000 active; AID 504339, 2011; further: nearly all actives have a fitted effect of over 50% in size
BAZ2B inh: qHTS Assay for Inhibitors of BAZ2B | AlphaScreen BAZ2B-H3K14Ac peptide displacement | Potency, µM (titrated, usually from 114 µM), actives largely listed as inhibitors | 4.4% of 360,000 active | AID 504333, 2011; further: nearly all actives have a fitted effect of over 60% in size
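Compounds, titrated to a top concentration of 110 uM, were incubated 30 min at room temperature with preformed BAZ2B/acetyl-K14 H3 peptide complex (50 nM each). Proximity signal was measured by AlphaScreen after 20 min with beads.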
PI5P4K alpha inh: qHTS for Inhibitors of phosphatidylinositol 5-phosphate 4-kinase (PI5P4K). 1.2% of 330,000 active. max response, %. AID 652105, 2013. PI5P4Kalpha enzyme, ADP-Glo luminescence, 60 min; active compounds read low. Phosphatidylinositol 5-phosphate 4-kinase type-2 alpha (Homo sapiens), P48426; active means max response of -50% or lower; inconclusive means between -30% and -50%; inactive means -30% or higher; further: value at the top dose of about 77 µM
Target sequence (P48426 whole entry, looked up): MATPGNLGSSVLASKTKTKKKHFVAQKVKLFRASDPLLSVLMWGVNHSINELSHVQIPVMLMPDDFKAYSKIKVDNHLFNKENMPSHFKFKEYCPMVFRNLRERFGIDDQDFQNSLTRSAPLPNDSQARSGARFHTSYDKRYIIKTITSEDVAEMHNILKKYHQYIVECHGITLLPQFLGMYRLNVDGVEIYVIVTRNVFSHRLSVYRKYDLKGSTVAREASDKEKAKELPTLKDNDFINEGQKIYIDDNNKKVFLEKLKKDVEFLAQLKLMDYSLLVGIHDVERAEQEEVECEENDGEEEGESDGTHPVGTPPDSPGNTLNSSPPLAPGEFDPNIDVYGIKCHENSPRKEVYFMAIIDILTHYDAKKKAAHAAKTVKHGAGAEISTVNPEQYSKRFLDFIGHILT
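Luminescence from ADP-Glo served as readout of PI5P4Kalpha activity in a qHTS format. Reaction: enzyme, substrate, compound, ATP at 5 microM final, 60 min at RT.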
G9a inh: qHTS Assay for Inhibitors of Histone Lysine Methyltransferase G9a; G9a H3K9 monomethylation, AlphaScreen, 2 h; Potency, µM (highest dose often 102 µM), usual class: inhibitors; 8.8% of 350,000 active; further: nearly all actives have a fitted effect of over 75% in size
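Chemiluminescent proximity detection of H3K9 monomethylation, read after 10 min bead incubation in the dark. Reaction: 20 nM G9a, 500 nM biotin-H3K9 peptide, 20 uM SAM cofactor, 2 h, room temperature, following 15 min enzyme-compound preincubation.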
Hits are given with their value; – = inactive; ? = inconclusive; · = no result given; ! = not confirmed by another sample; [ ] = dose if it differs, or a comment. Rows were chosen to be rich in hits. Some 12% of all compounds tested hit in one or more screens of this group. Unless noted, the call rests on the fitted dose curve; in most records, active means well fitted curve in the direction sought with a large enough effect; inconclusive means small, poorly fitted or top-dose-only effect, or another doubt; inactive means no such curve, though single readings can be large; an effect the other way counts as inactive or inconclusive.

SMILES	PLK1 PBD block	HP1b binding inh	JMJD2A Tudor inh	BAZ2B inh	PI5P4K alpha inh	G9a inh
COc1ccc(C)cc1NC(=O)c1sc2nc(-c3ccc(F)cc3)cn2c1C	·	–	–	–	·	–
C#CCNC(=O)C[C@@H]1C[C@@]2(C(=O)OC)CCCCC=C2N(Cc2ccc3c(c2)OCO3)C1=O	–	·	·	·	–	·
COc1cc(NC(=O)CCc2nnc3ccc(N4CCCCC4)nn23)cc(OC)c1OC	–	–	–	–	–	–
O=C(O)c1ccc2ccc3ccccc3c2c1	–	–	–	·	–	·
Cc1ccc(SCC(=O)Nc2cccc(S(=O)(=O)N3CCOCC3)c2)cc1C	–	–	–	–	–	–[12.7 µM]
C/C=C\C=C\C(=O)Nc1cccc(C2=NOC3(C2)C[C@H](C(N)=O)N(C(=O)c2ccccc2C(=O)c2ccccc2)C3)c1 (stereo partly specified)	–	–	–	–	-51.7	–[12.7 µM]
COc1cccc(-c2nnc(SCC(=O)N3CCCCC3)o2)c1	·	–	–	–	·	16µM
CCOC(=O)c1c(S(=O)(=O)N2CCC(C(=O)N3CCN(c4cccc(C)c4C)CC3)CC2)c(C)n(C)c1C	·	–	?	?	·	–
COc1ccc(NS(=O)(=O)c2ccc(N3CCOCC3)c(NC(=O)c3ccc(F)cc3)c2)cc1	–	–	–	–	–	–
CC(/C=C1\SC(=Nc2cccnc2)NC1=O)=C\c1ccccc1	27µM	–	79µM	–	?	·
CC1CC2(CC(CN(C3CCCCC3)C3CCCCC3)OC2=O)C(=O)O1 (stereo unspecified)	–	·	·	·	–	·
O=c1c(-c2ccc(F)cc2)nc2cnc(N3CCOCC3)nc2n1C[C@H]1CCCO1	·	·	·	·	·	–[12.7 µM]
O=C(O)c1ccc(CSc2nc3ccc(NC(=O)c4ccccc4C(=O)O)cc3s2)cc1	–	–	–	?	–	45µM
CCN1CCC(O)(C(C(=O)OC)c2ccccc2)CC1 (stereo unspecified)	–	–	–	·	–	·
CCc1nnc(SCC(=O)Nc2nc(C)c(C(=O)N(C)C)s2)n1CC	–	–	–	–	–	·
CSCC[C@@H](C(=O)Nc1cccc(F)c1)N1Cc2ccccc2C1=O	·	–	–	–	·	17.8µM
CC(Sc1nnc(-c2ccco2)n1N)C(=O)NC1CCCCC1C (stereo unspecified)	–	–	–	–	–	–[12.7 µM]
CC(C)(C)C1CCNC(=O)CC1 (stereo unspecified)	–	·	·	·	–	·
O=C(Oc1ccc(C(=S)N2CCOCC2)cc1Br)c1ccccc1F	24µM	?	–	–	–	10µM
COC(=O)c1ccccc1NC(=O)c1ccccc1SC	–	–	–	–	–	8.9µM
Cc1ccc(C)c(N2CCN(C(=O)CCS(=O)(=O)c3ccc4c(c3)CC(=O)N4C)CC2)c1	·	–	–	–	·	–
O=C(CSc1ncnc2sccc12)Nc1ccc(S(=O)(=O)N2CCOCC2)cc1	–	–	–	–	–	44.7µM
CCn1nc(C)cc1C(=O)Sc1ccc(C)cc1	–	–	–	–	–	–
Cc1ccccc1Cn1ccc(NC(=O)c2cc3ncc(Br)cn3n2)n1	–	–	–	50.1µM	–	–
NS(=O)(=O)c1ccc(NNC(=O)c2ccc(F)cc2F)cc1	–	–	–	–	–	11µM
SMILES	PLK1 PBD block	HP1b binding inh	JMJD2A Tudor inh	BAZ2B inh	PI5P4K alpha inh	G9a inh
CS(=O)(=O)c1ccc2nc(NC(=O)CCNC(=O)c3ccc([N+](=O)[O-])cc3)sc2c1	–	–	–	–	–	40µM
CCOC(=O)C1CCN(CC(=O)Nc2cc(S(=O)(=O)N3CCOCC3)ccc2C)CC1	–	71µM	4µM	79µM	–	22µM
COc1ccc(CNC(=O)C2CCN(Cc3nc(-c4ccc(OC)c(OC)c4)oc3C)CC2)cc1	·	–	–	–	·	–
CCOC(=O)c1nc(NCc2ccccc2)sc1C	6.7µM	?	79µM	?	?	3.5µM
CCC(=O)NC(c1cccc([N+](=O)[O-])c1)c1c(O)ccc2ccccc12 (stereo unspecified)	–	–	–	–	–	–
Cc1nc(CN2CCN(S(=O)(=O)c3c(Cl)cc(Br)cc3Cl)CC2)cs1	–	–	35µM	79µM	–	22µM
O=C(O)C1=C[C@@H](c2ccc(F)cc2)C[C@@H](OCCCCO)O1	–	–	?	79µM	–	?
O=C(CCN1CCCCC1)c1ccc2c(c1)OCO2	?	–	–	–	–	7.9µM
COc1ccc(NC(=O)CC(C)CC(=O)NCc2ccccc2)c(OC)c1 (stereo unspecified)	–	–	–	–	–	–
COC(=O)c1cc2c(C)c(C)c3ccccn3c-2c1C(=O)OC	–	–	–	–	–	–[12.7 µM]
CCCc1c(C(=O)OCC)sc(N)c1C#N	18.9µM	?	–	?	–	?
COc1cc(CN(C)Cc2cccc3ccccc23)cc([N+](=O)[O-])c1O	–	–	?	?	–	71µM
C#CCNC(=O)C1=C[C@H](c2ccc(C#C)cc2)C[C@H](OCc2ccc(CO)cc2)O1	–	–	–	·	-59	·
O=C(c1cc(-c2ccccc2Cl)nc2ccccc12)N1CCC1	–	–	–	–	–	–
CN(C)S(=O)(=O)c1cccc(NC(=S)Nc2cccc3cnccc23)c1	17µM	?	–	–	?	·
O=C(NC(=S)NC1CCC(O)CC1)c1ccco1 (stereo unspecified)	–	–	–	·	–	·
Nc1nc(N=Nc2ccc(O)cc2)cc(=O)[nH]1	–	·	·	·	-52	·
COc1ccccc1Nc1nc(C)c(C(=O)Nc2ccccc2)s1	–	–	–	–	–	50µM
Cc1ccc(-c2n[nH]c(=S)c3ccccc23)cc1S(=O)(=O)NCC1CCCO1 (stereo unspecified)	–	–	18µM	–	–	22µM
Cc1ccc(/C=C/C(=O)N2CCN(S(=O)(=O)c3cccs3)CC2)o1	–	–	–	–	–	7.9µM
Cc1cc(C)c(S(=O)(=O)Nc2ccc(O)cc2)cc1C	–	–	–	–	–	–[12.7 µM]
COc1ccc2cc(CN(C)C(=O)CN3C(=O)NC4(CCCC4)C3=O)ccc2c1	–	·	·	·	–	·
CCN(CC)C(=O)Cc1c(OC)ccc2cc(Br)ccc12	–	–	–	–	–	–
